Screens (PubChem)
Hits are enriched below; roughly 1.3% of the tested compounds scored in any of these assays.
Apoferritin bind = candidate novel general anesthetic via apoferritin binding; actives 0.074% (n = 350,000); P02791; apoferritin/1-aminoanthracene competitive binding, fluorescence; Potency, µM (top dose mostly 77.5 µM), usual class: inhibitors; also: nearly all actives have a fitted effect of over 20% in size
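Horse-spleen apoferritin (10 uM) in 50% saturated 1-aminoanthracene in PBS was incubated 10 min at room temperature with compound. Fluorescence (ex 380, em 535 nm) was normalized to free and bound 1-AMA, with concentration-response fitted by a four-parameter Hill equation.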
TrxR1 substrate = is turned over as a substrate by rat TrxR1; O89049; purified TrxR1 substrate turnover, NADPH consumption readout; Potency, µM (titrated, usually from 114 µM); actives 0.01% (n = 390,000); also: nearly all actives have a fitted effect of over 50% in size
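Rat TrxR1, dispensed at 90 nM, was prereduced with 400 uM NADPH (final) for 5 min at ~22 deg C, then incubated with compound 15 min before 400 uM selenite. A first-read NADPH fluorescence drop versus no-compound background flagged substrates.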
PKM2 act = activators of human pyruvate kinase M2 | P14618 | purified PKM2, Kinase-Glo ATP luminescence, activation; response scale: 0% is enzyme alone, no compound | Potency, µM (top dose mostly 57.5 µM), actives largely listed as activators | actives 0.34% (n = 260,000) | AID 1631; also: nearly all actives have a fitted effect of over 55% in size
Target sequence (P14618 whole entry, looked up): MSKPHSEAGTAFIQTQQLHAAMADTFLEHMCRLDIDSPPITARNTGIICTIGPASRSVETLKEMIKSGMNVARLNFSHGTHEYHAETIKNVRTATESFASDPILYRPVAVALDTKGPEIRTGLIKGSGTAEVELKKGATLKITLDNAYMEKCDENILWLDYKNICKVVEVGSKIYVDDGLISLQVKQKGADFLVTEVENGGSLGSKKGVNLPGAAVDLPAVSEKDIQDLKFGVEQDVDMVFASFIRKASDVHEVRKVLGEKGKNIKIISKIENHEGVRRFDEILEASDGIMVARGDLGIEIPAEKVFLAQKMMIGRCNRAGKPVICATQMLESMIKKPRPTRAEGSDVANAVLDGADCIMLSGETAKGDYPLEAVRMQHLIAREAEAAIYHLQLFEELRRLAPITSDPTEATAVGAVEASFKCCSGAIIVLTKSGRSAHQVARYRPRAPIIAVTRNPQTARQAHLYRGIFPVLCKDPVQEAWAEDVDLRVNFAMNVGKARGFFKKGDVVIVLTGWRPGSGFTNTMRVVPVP
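Purified hPK-M2 (>95% pure) converted ADP (0.1 mM final) to ATP with 0.5 mM PEP in 50 mM imidazole pH7.2, KCl, MgCl2, Tween 20, BSA; 1 h at room temperature. ATP detected by Kinase-Glo luminescence.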
rTrxR1 inhibitor = inhibitors of rat thioredoxin reductase 1. O89049. recombinant rTrxR1, NADPH fluorescence consumption, selenite substrate. Potency, µM (titrated, usually from 114 µM), most hits filed as inhibitors. actives 1% (n = 390,000). AID 588453; also: nearly all actives have a fitted effect of over 65% in size
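Rat TrxR1 (90 nM in the dispensed reagent) was pre-reduced with 400 uM NADPH for 5 min at room temperature, then incubated with compound for 15 min. After 400 uM selenite was added, NADPH fluorescence (Ex 340/Em 450 nm) was followed for 8 min.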
IDH1 R132H inh = human IDH1 R132H inhibition; IDH1-R132H enzyme, NADPH consumption, diaphorase/resazurin fluorescence; Potency, µM (top dose mostly 76.6 µM), hits mostly inhibitors; actives 0.093% (n = 390,000); AID 602179; also: nearly all actives have a fitted effect of over 65% in size
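IDH1-R132H (0.5 ug/mL dispensed) in pH 7.5 Tris buffer was preincubated 30 min with compound, then given a substrate mix of 0.016 mM NADPH and 2 mM alpha-KG for 80 min at room temperature; remaining NADPH was read by diaphorase/resazurin fluorescence.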
GALK inhibitor = blocks human galactokinase activity. P51570. Purified GALK, Kinase-Glo residual ATP luminescence. Potency, µM (top dose mostly 57.5 µM), usual class: inhibitors. actives 0.007% (n = 270,000)
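Luminescence from leftover ATP (Ultra-Glo luciferase/luciferin) served as read-out after a 1 h room-temperature reaction of 5 nM GALK with 35 uM ATP and 100 uM galactose.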
Large screens that a line does not name were inactive. Calls follow the shape of the dose curve; as a rule, active = well fitted curve in the direction sought with a large enough effect; inconclusive = small, poorly fitted or top-dose-only effect, or another doubt; inactive = no such curve, though single readings can be large; an effect the other way counts as inactive or inconclusive.

Cc1nnc2c(Nc3cccc(O)c3)nc3ccccc3n12	none (no result: PKM2 act, GALK inhibitor)
O=C(Nc1cc(C(F)(F)F)ccc1N1CCOCC1)c1n[nH]c(=O)c2ccccc12	IDH1 R132H inh 11.7µM
CC(C)Cn1c(N)c(C(=O)CSc2nncs2)c(=O)n(C)c1=O	none (no result: Apoferritin bind, PKM2 act, GALK inhibitor)
CCOC(=O)c1ccc(NC(=O)Cn2ncc(Cl)c(Cl)c2=O)cc1	rTrxR1 inhibitor inconclusive
Clc1ccc(C2Nc3cccc4cccc(c34)N2)cc1	rTrxR1 inhibitor 35µM
Cc1ccc(S(=O)(=O)CCSc2nc(C)cc(C)c2C#N)cc1	PKM2 act 25µM
CCOC(=O)c1cc(-c2ccc(C)cc2)n(CCCC(=O)Nc2cc(C)ccc2C)c1	none (no result: PKM2 act, GALK inhibitor)
C/C(CCc1oc2ccc(Br)cc2c1-c1ccc(C)o1)=N/O	rTrxR1 inhibitor 18µM (no result: GALK inhibitor)
Cc1ccc(S(=O)(=O)N(C)C)cc1NC(=O)COC(=O)c1sc2cc(Cl)ccc2c1Cl	rTrxR1 inhibitor 35µM
O=C(C1=C(O)C(=O)N(CCN2CCOCC2)C1c1cccs1)c1cc2ccccc2o1 (configuration not stated)	rTrxR1 inhibitor 56µM (no result: Apoferritin bind, PKM2 act, GALK inhibitor)
O=S1(=O)C=C(Sc2nc3ccccc3s2)c2ccccc21	rTrxR1 inhibitor 2.5µM
CCc1ccc(Oc2nnnn2-c2ccc(C(N)=O)cc2)cc1	none
O=C(O)c1ccc(Nc2cc(Cl)c3nonc3c2[N+](=O)[O-])cc1	rTrxR1 inhibitor 0.63µM (no result: PKM2 act)
O=C1C(=C(I)I)c2ccccc2-c2ccccc21	rTrxR1 inhibitor 0.891µM (no result: Apoferritin bind, PKM2 act, GALK inhibitor)
O=C(CSc1ccc(-c2ccco2)nn1)N1CCCC1	rTrxR1 inhibitor 45µM
O=C(O)C1C2C=CC(O2)C1C(=O)Nc1ccc(S(=O)(=O)N2CCc3ccccc32)cc1 (configuration not stated)	PKM2 act inconclusive, rTrxR1 inhibitor inconclusive
CCOC(=O)c1[nH]c(C)c(/C(O)=C2\C(=O)C(=O)N(CCCN3CCOCC3)C2c2cccnc2)c1C (configuration not stated)	rTrxR1 inhibitor 45µM
O=[N+]([O-])c1ccc(SNc2ccccc2)c([N+](=O)[O-])c1	none (no result: Apoferritin bind, PKM2 act, GALK inhibitor)
O=C(O)CNS(=O)(=O)c1ccc2c3c(cccc13)C(=O)N2	none
O=S(=O)(c1ccc(OCC(O)CNCc2ccco2)c(Cl)c1)N1CCOCC1 (configuration not stated)	Apoferritin bind inconclusive, PKM2 act 4µM
COc1ccc2c(c1)n([O-])c1c([n+]2=O)CCC1	none
CNc1ccc(C=O)cc1Cl	none (no result: Apoferritin bind, PKM2 act, IDH1 R132H inh, GALK inhibitor)
O=C(CCCOc1ccccc1)Nc1nc2ccccc2[nH]1	none
COc1ccc(C2C(C#N)=C(N)Oc3cc(C)n(Cc4ccco4)c(=O)c32)cc1 (configuration not stated)	rTrxR1 inhibitor 3.2µM
Cc1cc(=O)[nH]c(SCC(=O)c2ccc(O)c(O)c2)n1	rTrxR1 inhibitor 56µM
COc1cccc(C2c3c(-c4ccccc4O)n[nH]c3C(=O)N2Cc2cccnc2)c1 (configuration not stated)	none (no result: PKM2 act, GALK inhibitor)
O=C1NC2c3c(Cl)sc(Cl)c3C(=O)C2O1 (configuration not stated)	rTrxR1 inhibitor 6.3µM (no result: Apoferritin bind, PKM2 act, GALK inhibitor)
O=C(Cc1ccccc1)Nc1sc2c(c1C(=O)Nc1ccc(Br)cc1)CCCC2	none (no result: PKM2 act, GALK inhibitor)
CCCCOc1ccc(C2c3c(-c4ccccc4O)n[nH]c3C(=O)N2Cc2ccncc2)cc1OC (configuration not stated)	IDH1 R132H inh inconclusive (no result: PKM2 act, GALK inhibitor)
O=C(C1=C(O)C(=O)N(CCN2CCOCC2)C1c1cccc(F)c1)c1cc2ccccc2o1 (configuration not stated)	rTrxR1 inhibitor inconclusive (no result: PKM2 act)
CC(C)(C)n1ncc2c(=O)n(Cc3ccc(F)c(C(F)(F)F)c3)cnc21	none (no result: Apoferritin bind, PKM2 act, IDH1 R132H inh, GALK inhibitor)
CCN1C(=NCCc2c[nH]c3ccccc23)N[C@@H](c2ccccc2)C(C(=O)OC)=C1C	none (no result: TrxR1 substrate, rTrxR1 inhibitor, IDH1 R132H inh, GALK inhibitor)
COc1ccccc1-c1cc(C(F)(F)F)nc(S(=O)(=O)CCCC(=O)NC(C)C)n1	rTrxR1 inhibitor 18µM
COc1cc(OC)cc(-n2nnnc2SCC(=O)N2CCCC2)c1	none
Cc1cc(=S)cc(C)n1CCO	rTrxR1 inhibitor 35.5µM (no result: GALK inhibitor)
COc1ccc(C(=O)/C=C/c2cn(CC(O)CN3CCCCCC3)c3ccccc23)cc1OC (configuration not stated)	rTrxR1 inhibitor 39.8µM (no result: PKM2 act, GALK inhibitor)
O=S(=O)(CCOc1ccccc1)c1nc2ccccc2[nH]1	rTrxR1 inhibitor 45µM
CCOc1ccc(C2C(C(=O)c3ccco3)=C(O)C(=O)N2CCN2CCOCC2)cc1OCC (configuration not stated)	rTrxR1 inhibitor inconclusive
Oc1ccc2ccccc2c1CNc1ccc(Br)cc1	rTrxR1 inhibitor 28µM (no result: PKM2 act)
COc1ccc(-c2noc(CCC(=O)Nc3cccnc3)n2)cc1OC	PKM2 act 8.9µM
O=C(/C=C/c1ccccc1)CCN1CCOCC1	rTrxR1 inhibitor 0.56µM (no result: Apoferritin bind, PKM2 act, GALK inhibitor)
COc1ccc(-n2c(SCC(=O)NCc3ccc(F)cc3)nc3c([nH]c4ccccc43)c2=O)cc1	none (no result: PKM2 act, GALK inhibitor)
CCOc1ccc(N(C(=O)c2ccc(OC)cc2)S(=O)(=O)c2ccc3c(c2)n(C)c(=O)n3C)cc1	Apoferritin bind inconclusive (no result: PKM2 act, IDH1 R132H inh, GALK inhibitor)
COc1ccc(-n2nnnc2S(=O)(=O)CC(=O)N2CCCCC2)cc1	rTrxR1 inhibitor 2.2µM
Cc1ccc(/C=C/C2=Cc3c(sc(NC(=O)CSc4n[nH]c(N)n4)c3C#N)C(C)(C)C2)o1	Apoferritin bind inconclusive, PKM2 act 4.5µM (no result: TrxR1 substrate, rTrxR1 inhibitor, IDH1 R132H inh)
COc1ccc(N(C(=O)Cc2cccs2)C(C(=O)NC2CCCC2)c2ccncc2)cc1 (configuration not stated)	none (no result: PKM2 act)
O=C1C(=O)N(CCN2CCOCC2)C(c2ccccn2)/C1=C(/O)c1ccc(F)cc1 (configuration not stated)	rTrxR1 inhibitor inconclusive
